Records with an inconclusive call do not appear. Active and inactive are the calls of the source. Calls follow the shape of the dose curve; as a rule, active = well fitted curve in the direction sought with a large enough effect; inconclusive = small, poorly fitted or top-dose-only effect, or another doubt; inactive = no such curve, though single readings can be large; an effect the other way counts as inactive or inconclusive.
Assays:
[1] = MultiTox-Fluor Cytotoxicity Assay - LYMP1-002 - Live Cells (AID 955);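 also: cells exposed to compound for 16 hours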
Method in brief: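 In this qHTS viability format, lymphoblastoid cells (LYMP1-002, human) received compound for 16 hr at 37 C. Fluorogenic GF-AFC cleavage by viable cells was detected at 405/510 nm after 1 h at room temperature.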

[2] = MultiTox-Fluor Cytotoxicity Assay - LYMP1-002 - Dead Cells (AID 960); also: nearly all actives have a fitted effect of over 60% in size
Method in brief: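 Concentration-dependent increases in membrane-leaked protease activity are quantified in LYMP1-002 cells after 16 hr treatment; values are normalized against DMSO and tetraoctylammonium bromide (15 uM) controls and AC50 derived by Hill modeling.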

[3] = MultiTox-Fluor Cytotoxicity Assay - LYMP1-003 - Dead Cells (AID 961); also: nearly all actives have a fitted effect of over 70% in size
Method in brief: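 Acute toxicity is scored as increased dead-cell protease activity in human lymphoblastoid LYMP1-003 cells after 16 h compound exposure in complete culture medium. Activity is normalized to DMSO basal and 15 uM tetraoctylammonium bromide as full response.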

[4] = MultiTox-Fluor Cytotoxicity Assay - LYMP1-003 - Live Cells (AID 962);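 also: cells exposed to compound for 16 hours at 37 °C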
Method in brief: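 Human lymphoblastoid line LYMP1-003 in complete culture medium, treated 16 hr with titrated compounds. Viable cells quantified via cell-permeant GF-AFC substrate fluorescence; AC50 derived by Hill fitting.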

[5] = Cell Viability - LYMP1-003 - Assay at 24 hr (AID 963)
Method in brief: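 The lymphoblastoid line was treated with titrated compounds for 24 hours, and viable cell number estimated from luciferase-based ATP luminescence.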

[6] = Cell Viability - LYMP2-005 (AID 967)
Method in brief: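 LYMP2-005 human lymphoblastoid cells (2500/well) were treated with compounds for 24 h at 37 C. Intracellular ATP was then measured by CellTiter-Glo luminescence after 30 min at room temperature. AC50 values came from Hill-equation fits of qHTS concentration-response data.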

[7] = Cell Viability - LYMP2-009 (AID 968); also: nearly all actives have a fitted effect of over 55% in size
[8] = Cell Viability - LYMP1-003 - Assay at 40 hr (AID 964); also: nearly all actives have a fitted effect of over 60% in size
Method in brief: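 Acute toxicity is scored as a concentration-dependent loss of intracellular ATP in LYMP1-003 cells (2500/well, complete medium) after 40 hr at 37 C, measured by CellTiter-Glo luminescence; AC50 values derive from standard Hill modelling.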

[9] = Cell Viability - LYMP2-003 (AID 965);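 also: cells exposed to compounds for 24 h before reading; nearly all actives have a fitted effect of over 50% in size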
Method in brief: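 CellTiter-Glo luminescence quantified ATP loss after 24 h compound treatment of LYMP2-003 lymphoblastoid cells at 37 C. Titration series were fitted with the standard Hill equation to give AC50.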

[10] = Cell Viability - LYMP2-004 (AID 966); also: nearly all actives have a fitted effect of over 65% in size
Method in brief: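 Viable-cell number estimated from ATP luminescence (CellTiter-Glo) in 2500 human lymphoblastoid cells/well after 24 hr at 37 C with compound. AC50 fitted to the standard Hill equation.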

Measured: Potency
Potency is read from the fitted curve at half-maximal effect.

CCCC(=O)c1cc(O)c(O)cc1O
not listed: [8] | [9] | [10]
inactive: all other assays above

CCCCC(CC)COC(=O)c1ccccc1C(=O)O (stereo not given)
inactive: all assays above

CC(C)(C)c1ccc(O)c(O)c1
active: [8] 25.1 µM | [9] 50.1 µM | [7] 39.8 µM
inactive: [1] | [2] | [4] | [5]

Cc1cc(C(C)(C)C)c(O)c(C(C)(C)C)c1
not listed: [2]
inactive: all other assays above

C1=CC2C3C=CC(C3)C2C1 (stereo not given)
not listed: [10]
inactive: all other assays above

Nc1cccc2c(N)cccc12
inactive: all assays above

Cc1ccc(O)cc1
not listed: [2]
inactive: all other assays above

O=C(NO)c1ccccc1
inactive: all assays above

CC(C)(c1ccc(O)cc1)c1ccc(O)cc1
inactive: all assays above

CCCCCCCCCCCCCCCC[n+]1ccccc1
active: [1] 12.6 µM | [2] 10 µM | [4] 31.6 µM | [5] 20 µM | [8] 10 µM | [9] 31.6 µM | [6] 15.8 µM | [7] 15.8 µM

OCc1c[nH]c2ccccc12
inactive: all assays above

CC(=O)OC/C=C(C)/C=C/C=C(C)/C=C/C1=C(C)CCCC1(C)C
inactive: [1] | [2] | [3] | [4] | [5]

c1ccc2occc2c1
inactive: all assays above

Brc1ccccc1-c1ccccc1
inactive: all assays above

O=C(c1ccccc1)c1ccccc1
inactive: all assays above

O=C(Oc1ccccc1)c1ccccc1O
inactive: all assays above

COc1cc(C=O)ccc1O
inactive: all assays above

Nc1c2ccccc2nc2ccccc12
active: [2] 7.94 µM | [3] 15.8 µM | [5] 25.1 µM | [8] 20 µM | [9] 25.1 µM | [10] 12.6 µM | [7] 10 µM
inactive: [1] | [4]

Nc1ccc(O)cc1
active: [1] 25.1 µM | [2] 31.6 µM | [3] 50.1 µM | [5] 50.1 µM | [8] 39.8 µM | [9] 25.1 µM | [10] 25.1 µM | [6] 25.1 µM | [7] 31.6 µM

CC(C)C(C)(C)C(C)(C)C(C)(C)S
not listed: [2] | [6]
inactive: all other assays above

Oc1ccccc1
inactive: all assays above

From PubChem BioAssay (NCATS)
